The target of experiment [1] is T1, Serine/threonine-protein kinase D2 (Homo sapiens) (UniProt Q9BZL6).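 Also: mean value of PRKD2 inhibition, from the GSK PKIS screening panel.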
T1 sequence (whole entry): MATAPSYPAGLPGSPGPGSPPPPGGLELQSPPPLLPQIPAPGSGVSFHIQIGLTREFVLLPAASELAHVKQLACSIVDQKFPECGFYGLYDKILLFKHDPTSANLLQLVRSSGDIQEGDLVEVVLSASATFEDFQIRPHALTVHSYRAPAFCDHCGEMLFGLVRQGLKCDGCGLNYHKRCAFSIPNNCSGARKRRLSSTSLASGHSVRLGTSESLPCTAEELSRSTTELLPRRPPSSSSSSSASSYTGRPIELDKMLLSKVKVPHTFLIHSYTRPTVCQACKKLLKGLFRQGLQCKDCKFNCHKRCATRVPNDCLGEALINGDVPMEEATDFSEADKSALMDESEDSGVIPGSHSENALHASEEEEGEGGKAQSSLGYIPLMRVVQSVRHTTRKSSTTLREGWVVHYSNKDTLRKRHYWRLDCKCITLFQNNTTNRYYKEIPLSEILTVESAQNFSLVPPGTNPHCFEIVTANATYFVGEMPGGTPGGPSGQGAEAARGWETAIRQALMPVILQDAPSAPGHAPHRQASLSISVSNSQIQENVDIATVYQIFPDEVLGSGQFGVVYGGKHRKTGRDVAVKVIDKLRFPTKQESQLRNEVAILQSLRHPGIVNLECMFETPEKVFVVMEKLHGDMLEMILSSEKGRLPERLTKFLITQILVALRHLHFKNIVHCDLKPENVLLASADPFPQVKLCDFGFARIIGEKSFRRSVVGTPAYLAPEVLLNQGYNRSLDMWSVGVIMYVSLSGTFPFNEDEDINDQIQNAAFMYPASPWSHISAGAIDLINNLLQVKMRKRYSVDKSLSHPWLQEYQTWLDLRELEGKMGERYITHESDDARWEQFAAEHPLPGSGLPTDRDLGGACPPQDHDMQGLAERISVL
Particulars: at 1 µM.

For experiment [2], the target named is T2, Serine/threonine-protein kinase D3 (Homo sapiens) (UniProt O94806).
T2 sequence (whole entry): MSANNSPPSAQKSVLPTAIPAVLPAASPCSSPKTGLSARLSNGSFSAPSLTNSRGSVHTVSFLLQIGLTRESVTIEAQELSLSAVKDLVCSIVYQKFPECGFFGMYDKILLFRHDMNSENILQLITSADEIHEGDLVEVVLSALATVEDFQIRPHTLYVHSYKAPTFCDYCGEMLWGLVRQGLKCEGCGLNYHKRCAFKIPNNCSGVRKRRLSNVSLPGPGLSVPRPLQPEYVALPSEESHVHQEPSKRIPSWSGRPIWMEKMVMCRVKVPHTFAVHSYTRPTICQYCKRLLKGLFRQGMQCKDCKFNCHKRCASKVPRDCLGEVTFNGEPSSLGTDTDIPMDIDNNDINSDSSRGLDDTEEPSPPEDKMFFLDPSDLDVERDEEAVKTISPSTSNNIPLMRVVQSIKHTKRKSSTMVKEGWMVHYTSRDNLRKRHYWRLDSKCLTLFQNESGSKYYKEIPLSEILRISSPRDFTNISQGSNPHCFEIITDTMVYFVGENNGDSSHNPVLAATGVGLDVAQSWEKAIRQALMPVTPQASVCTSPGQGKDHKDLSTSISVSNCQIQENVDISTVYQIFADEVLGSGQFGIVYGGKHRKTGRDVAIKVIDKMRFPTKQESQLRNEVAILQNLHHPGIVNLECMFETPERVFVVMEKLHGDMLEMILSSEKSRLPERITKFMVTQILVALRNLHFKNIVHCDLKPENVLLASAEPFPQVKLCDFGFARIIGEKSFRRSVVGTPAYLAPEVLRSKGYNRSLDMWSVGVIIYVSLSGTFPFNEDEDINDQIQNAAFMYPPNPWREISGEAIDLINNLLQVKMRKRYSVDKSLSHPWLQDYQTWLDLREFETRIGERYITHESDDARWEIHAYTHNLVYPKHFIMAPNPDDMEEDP
The note with it: at 0.1 µM.

Experiment [3] concerns the target T2, Serine/threonine-protein kinase D3 (Homo sapiens). The note with it: at 1 µM.
Experiment [4] has as its target T3, cGMP-dependent protein kinase 1 (Homo sapiens) (UniProt Q13976).
T3 sequence (whole entry): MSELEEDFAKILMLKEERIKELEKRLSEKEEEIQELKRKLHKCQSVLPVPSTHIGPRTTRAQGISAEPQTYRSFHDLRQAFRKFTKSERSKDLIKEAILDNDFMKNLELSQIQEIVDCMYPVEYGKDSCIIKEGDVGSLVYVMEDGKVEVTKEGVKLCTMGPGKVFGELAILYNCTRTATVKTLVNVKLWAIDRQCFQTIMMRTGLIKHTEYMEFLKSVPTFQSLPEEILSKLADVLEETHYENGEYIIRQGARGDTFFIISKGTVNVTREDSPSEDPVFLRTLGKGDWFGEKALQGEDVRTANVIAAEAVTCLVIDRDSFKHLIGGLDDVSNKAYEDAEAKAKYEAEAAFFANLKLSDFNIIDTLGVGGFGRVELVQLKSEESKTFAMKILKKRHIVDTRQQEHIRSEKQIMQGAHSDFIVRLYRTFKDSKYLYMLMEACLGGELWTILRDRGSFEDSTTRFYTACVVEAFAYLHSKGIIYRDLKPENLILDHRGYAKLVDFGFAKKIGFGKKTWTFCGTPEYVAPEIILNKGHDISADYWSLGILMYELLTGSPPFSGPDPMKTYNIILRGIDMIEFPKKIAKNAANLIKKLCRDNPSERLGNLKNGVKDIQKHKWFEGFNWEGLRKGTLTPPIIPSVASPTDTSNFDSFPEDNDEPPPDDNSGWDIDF
Particulars: at 0.1 µM.

In experiment [5] the target is T3, cGMP-dependent protein kinase 1 (Homo sapiens). Particulars: at 1 µM.
Experiment [6] has as its target T4, cGMP-dependent protein kinase 2 (Homo sapiens) (UniProt Q13237).
T4 sequence (whole entry): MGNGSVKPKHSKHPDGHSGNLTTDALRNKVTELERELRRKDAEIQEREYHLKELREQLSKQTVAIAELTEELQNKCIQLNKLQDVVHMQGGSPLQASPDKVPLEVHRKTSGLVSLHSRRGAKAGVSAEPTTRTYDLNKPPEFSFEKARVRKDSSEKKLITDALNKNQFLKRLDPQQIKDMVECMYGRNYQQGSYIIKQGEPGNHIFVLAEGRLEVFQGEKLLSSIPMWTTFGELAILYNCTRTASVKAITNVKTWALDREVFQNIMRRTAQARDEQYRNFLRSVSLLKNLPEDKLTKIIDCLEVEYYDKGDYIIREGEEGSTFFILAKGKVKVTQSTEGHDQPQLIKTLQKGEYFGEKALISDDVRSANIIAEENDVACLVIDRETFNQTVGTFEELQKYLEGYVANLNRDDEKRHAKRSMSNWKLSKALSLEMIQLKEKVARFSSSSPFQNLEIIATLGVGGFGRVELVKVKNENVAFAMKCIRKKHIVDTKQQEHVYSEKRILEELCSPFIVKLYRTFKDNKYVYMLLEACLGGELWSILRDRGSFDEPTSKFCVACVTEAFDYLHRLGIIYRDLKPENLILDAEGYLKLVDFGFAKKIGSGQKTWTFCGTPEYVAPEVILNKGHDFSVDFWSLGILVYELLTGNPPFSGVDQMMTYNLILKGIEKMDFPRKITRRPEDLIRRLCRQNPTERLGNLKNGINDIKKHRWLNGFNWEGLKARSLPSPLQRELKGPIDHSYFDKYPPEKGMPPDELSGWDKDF
Particulars: at 0.1 µM.

For experiment [7], the target named is T4, cGMP-dependent protein kinase 2 (Homo sapiens). The note with it: at 1 µM.
Experiment [8] deals with T5, cAMP-dependent protein kinase catalytic subunit PRKX (Homo sapiens) (UniProt P51817).
T5 sequence (whole entry): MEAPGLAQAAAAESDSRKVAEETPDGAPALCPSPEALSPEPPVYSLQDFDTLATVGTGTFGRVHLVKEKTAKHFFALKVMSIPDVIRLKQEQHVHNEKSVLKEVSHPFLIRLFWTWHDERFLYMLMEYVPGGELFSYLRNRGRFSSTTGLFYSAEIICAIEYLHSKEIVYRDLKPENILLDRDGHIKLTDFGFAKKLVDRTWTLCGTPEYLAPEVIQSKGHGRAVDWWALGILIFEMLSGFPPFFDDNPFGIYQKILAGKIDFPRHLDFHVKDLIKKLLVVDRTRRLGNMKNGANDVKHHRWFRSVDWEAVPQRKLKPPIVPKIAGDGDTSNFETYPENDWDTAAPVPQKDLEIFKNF
Particulars: at 0.1 µM.

In experiment [9] the target is T5, cAMP-dependent protein kinase catalytic subunit PRKX (Homo sapiens). The note with it: at 1 µM.
Experiment [10] addresses Rho-associated protein kinase 1 (Homo sapiens) (UniProt Q13464). Particulars: at 0.1 µM.
For experiment [11] the target is unchanged. Particulars: at 1 µM.
For experiment [12], the target named is Rho-associated protein kinase 2 (Homo sapiens) (UniProt O75116). Particulars: at 0.1 µM.
Experiment [13] shares this target. Particulars: at 1 µM.
The target in experiment [14] is Ribosomal protein S6 kinase alpha-1 (Homo sapiens) (UniProt Q15418). Particulars: at 0.1 µM.
The target is the same in experiment [15]. Particulars: at 1 µM.
Experiment [16] has as its target Ribosomal protein S6 kinase alpha-3 (Homo sapiens) (UniProt P51812). Particulars: at 0.1 µM.
Experiment [17] shares this target. Particulars: at 1 µM.
Experiment [18] concerns the target Ribosomal protein S6 kinase alpha-2 (Homo sapiens) (UniProt Q15349). Particulars: at 0.1 µM.
Experiment [19] has the same target. The note with it: at 1 µM.
The target in experiment [20] is Ribosomal protein S6 kinase alpha-6 (Homo sapiens) (UniProt Q9UK32). The note with it: at 0.1 µM.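 Also: reported value is the mean inhibition of RSK4, from the GSK PKIS kinase inhibitor screen.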

The inhibition is the relative decrease from the control value, in per cent.

Sequence of Ribosomal protein S6 kinase alpha-1 (Homo sapiens) (Q15418 whole entry): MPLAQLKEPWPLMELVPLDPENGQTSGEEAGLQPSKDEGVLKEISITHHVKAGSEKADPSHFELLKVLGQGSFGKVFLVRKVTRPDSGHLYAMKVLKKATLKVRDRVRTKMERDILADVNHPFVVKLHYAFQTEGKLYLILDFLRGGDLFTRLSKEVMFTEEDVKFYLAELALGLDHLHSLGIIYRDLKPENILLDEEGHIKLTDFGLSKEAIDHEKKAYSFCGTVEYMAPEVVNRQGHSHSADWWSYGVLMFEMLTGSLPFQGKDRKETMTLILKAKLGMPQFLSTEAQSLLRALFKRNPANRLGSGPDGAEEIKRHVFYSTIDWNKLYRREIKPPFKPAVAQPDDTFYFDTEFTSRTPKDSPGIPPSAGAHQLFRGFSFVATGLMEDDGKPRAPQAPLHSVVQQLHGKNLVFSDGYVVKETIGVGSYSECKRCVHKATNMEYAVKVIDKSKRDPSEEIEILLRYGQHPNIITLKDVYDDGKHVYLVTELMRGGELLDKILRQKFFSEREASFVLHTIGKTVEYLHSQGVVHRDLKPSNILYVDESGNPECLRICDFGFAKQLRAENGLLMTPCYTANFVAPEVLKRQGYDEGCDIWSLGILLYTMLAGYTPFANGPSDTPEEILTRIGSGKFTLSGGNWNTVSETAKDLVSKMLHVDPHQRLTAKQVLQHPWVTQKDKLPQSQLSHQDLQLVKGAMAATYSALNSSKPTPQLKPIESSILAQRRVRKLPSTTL
Sequence of Rho-associated protein kinase 1 (Homo sapiens) (Q13464 2-1354 limits assumed): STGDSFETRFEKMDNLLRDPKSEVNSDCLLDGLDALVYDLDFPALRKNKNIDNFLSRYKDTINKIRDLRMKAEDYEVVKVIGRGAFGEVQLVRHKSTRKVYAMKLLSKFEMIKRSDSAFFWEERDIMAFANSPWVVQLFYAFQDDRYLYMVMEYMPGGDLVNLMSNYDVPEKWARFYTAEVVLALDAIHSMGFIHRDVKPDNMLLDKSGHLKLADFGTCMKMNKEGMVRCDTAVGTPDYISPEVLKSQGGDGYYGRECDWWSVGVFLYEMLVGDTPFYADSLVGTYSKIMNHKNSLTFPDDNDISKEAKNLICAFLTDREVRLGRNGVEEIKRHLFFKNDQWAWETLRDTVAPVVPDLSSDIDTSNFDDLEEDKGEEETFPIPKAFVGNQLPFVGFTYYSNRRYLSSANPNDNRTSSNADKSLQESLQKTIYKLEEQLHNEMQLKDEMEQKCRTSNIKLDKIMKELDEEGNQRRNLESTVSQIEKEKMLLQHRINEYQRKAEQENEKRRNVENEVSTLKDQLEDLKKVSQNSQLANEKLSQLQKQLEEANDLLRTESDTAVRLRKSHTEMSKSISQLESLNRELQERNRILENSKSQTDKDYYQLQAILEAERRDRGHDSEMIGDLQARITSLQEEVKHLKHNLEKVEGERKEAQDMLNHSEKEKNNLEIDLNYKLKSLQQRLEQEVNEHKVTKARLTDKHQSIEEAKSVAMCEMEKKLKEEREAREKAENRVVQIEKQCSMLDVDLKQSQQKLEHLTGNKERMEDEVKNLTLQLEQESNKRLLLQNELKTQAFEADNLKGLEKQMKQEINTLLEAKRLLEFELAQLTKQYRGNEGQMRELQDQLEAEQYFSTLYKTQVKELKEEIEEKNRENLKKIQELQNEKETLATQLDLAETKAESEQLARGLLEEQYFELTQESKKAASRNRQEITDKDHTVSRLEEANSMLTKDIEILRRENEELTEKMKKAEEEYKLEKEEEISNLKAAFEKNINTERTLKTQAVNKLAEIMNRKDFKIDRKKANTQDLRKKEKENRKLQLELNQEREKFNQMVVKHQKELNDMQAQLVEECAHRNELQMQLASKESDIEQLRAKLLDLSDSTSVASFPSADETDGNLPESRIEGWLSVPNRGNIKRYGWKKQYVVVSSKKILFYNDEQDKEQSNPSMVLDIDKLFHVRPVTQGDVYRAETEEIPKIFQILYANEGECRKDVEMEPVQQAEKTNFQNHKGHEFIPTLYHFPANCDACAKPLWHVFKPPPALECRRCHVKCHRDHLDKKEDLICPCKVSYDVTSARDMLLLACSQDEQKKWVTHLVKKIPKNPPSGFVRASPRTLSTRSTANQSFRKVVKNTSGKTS
Sequence of Ribosomal protein S6 kinase alpha-2 (Homo sapiens) (Q15349 whole entry): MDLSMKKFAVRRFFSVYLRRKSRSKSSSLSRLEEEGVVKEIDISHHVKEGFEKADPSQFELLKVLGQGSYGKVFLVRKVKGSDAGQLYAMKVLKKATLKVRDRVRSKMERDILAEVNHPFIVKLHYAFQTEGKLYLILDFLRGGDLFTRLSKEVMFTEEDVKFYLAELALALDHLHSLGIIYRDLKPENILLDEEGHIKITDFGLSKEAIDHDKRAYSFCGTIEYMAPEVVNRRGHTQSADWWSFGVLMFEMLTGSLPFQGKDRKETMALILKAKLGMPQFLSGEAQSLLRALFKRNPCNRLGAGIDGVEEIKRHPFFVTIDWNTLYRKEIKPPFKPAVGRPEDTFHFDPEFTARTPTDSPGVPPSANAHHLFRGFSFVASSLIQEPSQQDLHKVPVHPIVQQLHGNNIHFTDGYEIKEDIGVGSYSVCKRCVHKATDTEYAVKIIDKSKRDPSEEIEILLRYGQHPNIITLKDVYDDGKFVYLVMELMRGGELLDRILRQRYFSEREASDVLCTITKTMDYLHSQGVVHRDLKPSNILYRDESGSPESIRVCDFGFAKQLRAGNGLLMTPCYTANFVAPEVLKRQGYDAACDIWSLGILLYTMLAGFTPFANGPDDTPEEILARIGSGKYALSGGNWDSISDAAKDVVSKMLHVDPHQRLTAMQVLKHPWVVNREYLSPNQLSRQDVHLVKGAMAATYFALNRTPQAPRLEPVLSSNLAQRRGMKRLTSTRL
Sequence of Ribosomal protein S6 kinase alpha-3 (Homo sapiens) (P51812 whole entry): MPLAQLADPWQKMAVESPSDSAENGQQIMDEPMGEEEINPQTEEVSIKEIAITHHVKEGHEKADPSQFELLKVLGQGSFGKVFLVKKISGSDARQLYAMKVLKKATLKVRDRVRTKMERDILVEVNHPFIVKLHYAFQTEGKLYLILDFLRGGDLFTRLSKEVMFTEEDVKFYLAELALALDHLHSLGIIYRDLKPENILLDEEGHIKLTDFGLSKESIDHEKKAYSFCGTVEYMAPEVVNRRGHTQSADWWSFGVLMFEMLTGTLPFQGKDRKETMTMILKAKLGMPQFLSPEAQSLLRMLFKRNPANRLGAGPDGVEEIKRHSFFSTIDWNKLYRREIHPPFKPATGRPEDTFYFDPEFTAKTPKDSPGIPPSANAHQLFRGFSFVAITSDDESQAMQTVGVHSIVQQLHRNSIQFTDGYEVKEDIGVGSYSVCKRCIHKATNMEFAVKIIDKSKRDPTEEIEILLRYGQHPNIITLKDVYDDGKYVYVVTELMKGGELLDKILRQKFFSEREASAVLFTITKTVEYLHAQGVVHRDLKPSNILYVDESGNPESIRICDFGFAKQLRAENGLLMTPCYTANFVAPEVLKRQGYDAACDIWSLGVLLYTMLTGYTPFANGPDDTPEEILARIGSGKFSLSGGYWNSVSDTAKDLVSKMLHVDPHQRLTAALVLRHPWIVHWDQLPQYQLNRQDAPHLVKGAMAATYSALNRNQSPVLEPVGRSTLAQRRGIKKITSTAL
Sequence of Ribosomal protein S6 kinase alpha-6 (Homo sapiens) (Q9UK32 whole entry): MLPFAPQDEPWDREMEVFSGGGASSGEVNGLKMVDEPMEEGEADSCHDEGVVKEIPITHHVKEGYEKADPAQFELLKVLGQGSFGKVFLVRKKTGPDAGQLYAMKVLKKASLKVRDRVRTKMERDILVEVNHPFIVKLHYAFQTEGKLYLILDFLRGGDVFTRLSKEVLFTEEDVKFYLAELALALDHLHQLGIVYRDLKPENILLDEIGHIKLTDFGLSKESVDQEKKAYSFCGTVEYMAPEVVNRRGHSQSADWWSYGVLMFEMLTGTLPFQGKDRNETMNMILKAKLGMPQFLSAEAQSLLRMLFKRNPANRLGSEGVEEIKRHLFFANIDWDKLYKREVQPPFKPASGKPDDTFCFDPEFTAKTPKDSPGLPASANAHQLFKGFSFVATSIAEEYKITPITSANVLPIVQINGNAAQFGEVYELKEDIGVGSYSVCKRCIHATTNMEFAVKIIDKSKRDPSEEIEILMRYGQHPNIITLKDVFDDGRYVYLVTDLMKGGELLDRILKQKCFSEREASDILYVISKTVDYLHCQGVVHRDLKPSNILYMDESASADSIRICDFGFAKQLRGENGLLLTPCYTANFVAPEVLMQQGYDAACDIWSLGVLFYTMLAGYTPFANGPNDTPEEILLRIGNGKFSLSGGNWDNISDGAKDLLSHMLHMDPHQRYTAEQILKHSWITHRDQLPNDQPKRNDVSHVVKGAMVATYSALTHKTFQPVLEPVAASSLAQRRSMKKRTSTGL

Turning to `O=C1NC(=O)C(c2ccccc2Cl)=C1Nc1cccc(O)c1`, the inhibition amounted to 2.71% in experiment [1]; 2.73% in experiment [2]; 2.86% in experiment [3]; 2.17% in experiment [4]; 3.29% in experiment [5]; 1.54% in [6]. Besides, the inhibition in [7] came to 4.57%; in experiment [8], 2.14%; in experiment [9], 4.07%; in experiment [10], 3.29%; in experiment [11], 4.61%; in experiment [12], 6.16%. For the same molecule, the inhibition in [13] came out at 3.66%; in experiment [14] it was 1.82%; in experiment [15], 4.3%; in experiment [16], 1.65%; in experiment [17] it was 4.49%; in [18] it was 2.1%. For the same molecule, the inhibition stood at 6.19% in experiment [19] and 0.75% in experiment [20].

Take `CS(=O)(=O)Nc1ccc(N/C=C2\C(=O)Nc3ccccc32)cc1`: the inhibition in experiment [1] was 2.63%; in [2], -1.78%; in experiment [3] it was -0.06%; in [4], -1.67%; in experiment [5], -1.49%; in [6], -0.94%. Also, the inhibition in experiment [7] is 3.29%; in experiment [8] it was -0.88%; in experiment [9] it was 0.66%; in [10], -0.53%; in experiment [11], 1.4%; in experiment [12], -0.88%. The inhibition amounted to 1.99% in [13]; 1.8% in [14]; 9.64% in experiment [15]; 1.88% in experiment [16]; 9.89% in experiment [17]; 0.85% in experiment [18]. Moreover, the inhibition in experiment [19] came to 13.8%; in experiment [20] it was 0.95%.

Take `COc1cc(C)c(NC(=O)CN(C)C)cc1Nc1nc(Nc2cccc(F)c2C(N)=O)c2cc[nH]c2n1`: the inhibition in experiment [1] was determined as 31.9%; in [2], 3.99%; in [3], 38.4%; in experiment [4] it was 1.52%; in experiment [5] it was 4.26%; in [6], 1.95%. Moreover, the inhibition was 2.22% in [7]; -0.65% in experiment [8]; -1.72% in experiment [9]; 0.5% in [10]; 11.4% in [11]; 1.26% in experiment [12]. Further, the inhibition amounted to 7.68% in experiment [13]; 9.42% in experiment [14]; 40.7% in experiment [15]; 4.6% in experiment [16]; 23.1% in experiment [17]; 1.22% in experiment [18]. Moreover, the inhibition in experiment [19] was 11.5%; in experiment [20], 3.59%.

For the origin of these results see ChEMBL document CHEMBL1961873, “Compounds: GSK PKIS; Assays: Nanosyn kinase panel” (2012).
